Out of some 5,700 compounds screened, about 85 (1%) were called active. Cut-off read from the data, not from the text of the source: active = p53-positive nuclei above about 36% (passing the limit was not always enough); inactive = the rest. Many of the other results were omitted from the sample, so actives are more common in it than they were.

Assay [1] can be described thus: p53 stabilisation in HPV-positive human cells, imaging, p53-positive nuclei imaging, 24 h, 48 h (AID 1508601). The note with it: 24/48 h.
For assay [2], the target named is Cellular tumor antigen p53 (Homo sapiens) (UniProt P04637). The assay is described as above. Conditions: 24/48 h, stronger effect = higher value.
Where [3] appears, read: measured here: cell number at 24 h, Library stock concentration: 10 mM.
Where [4] appears, read: measured here: cell number at 48 h, Library stock concentration: 10 mM.
The mark [5] stands for this setting: Library stock concentration: 10 mM.
Where [6] appears, read: measured here: p53 positive nuclei at 24 h, Library stock concentration: 10 mM.
Setting [7] is: measured here: cell number at 24 h, Library stock concentration: 3.33 mM.
[8] abbreviates: measured here: cell number at 48 h, Library stock concentration: 3.33 mM.
Where [9] appears, read: Library stock concentration: 3.33 mM.
[10] abbreviates: measured here: p53 positive nuclei at 24 h, Library stock concentration: 3.33 mM.
Setting [11] is: measured here: cell number at 24 h, Library stock concentration: 80 uM.
[12] abbreviates: measured here: cell number at 24 h, Library stock concentration: 400 uM.
Setting [13] is: measured here: cell number at 24 h, Library stock concentration: 2 mM.
[14] abbreviates: measured here: cell number at 48 h, Library stock concentration: 80 uM.
The mark [15] stands for this setting: measured here: cell number at 48 h, Library stock concentration: 400 uM.
The mark [16] stands for this setting: measured here: cell number at 48 h, Library stock concentration: 2 mM.
Setting [17] is: Library stock concentration: 80 uM.
Where [18] appears, read: Library stock concentration: 400 uM.
[19] abbreviates: Library stock concentration: 2 mM.
Setting [20] is: measured here: p53 positive nuclei at 24 h, Library stock concentration: 80 uM.
Where [21] appears, read: measured here: p53 positive nuclei at 24 h, Library stock concentration: 400 uM.
[22] abbreviates: measured here: p53 positive nuclei at 24 h, Library stock concentration: 2 mM.

Cellular tumor antigen p53 (Homo sapiens), sequence (P04637 whole entry, looked up): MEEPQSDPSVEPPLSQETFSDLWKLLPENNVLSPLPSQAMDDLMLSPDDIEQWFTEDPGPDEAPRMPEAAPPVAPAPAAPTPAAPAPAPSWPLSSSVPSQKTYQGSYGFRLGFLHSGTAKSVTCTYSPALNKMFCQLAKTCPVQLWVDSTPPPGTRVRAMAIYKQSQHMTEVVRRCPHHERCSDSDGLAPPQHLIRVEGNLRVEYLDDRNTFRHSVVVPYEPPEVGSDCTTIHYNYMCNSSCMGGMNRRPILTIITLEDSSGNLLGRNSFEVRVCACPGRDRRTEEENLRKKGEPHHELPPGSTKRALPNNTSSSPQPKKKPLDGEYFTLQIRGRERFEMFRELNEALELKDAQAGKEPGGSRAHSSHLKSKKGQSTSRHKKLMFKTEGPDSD

In the case of `Cc1cc(C)c(N(Cc2ccccc2)S(=O)(=O)c2ccc(OCCNC(=O)c3cc4ccccc4o3)cc2)c(C(=O)NO)c1`, the nuclei count, normalised in assay [1] (measured here: cell number at 24 h, Library stock concentration: 46 uM) worked out at 106%; in assay [1] (measured here: cell number at 24 h, Library stock concentration: 278 uM) it was 102%; in assay [1] (measured here: cell number at 24 h, Library stock concentration: 1.67 mM), 106%; in assay [1] (setting [3]), 108%; in assay [1] (measured here: cell number at 48 h, Library stock concentration: 46 uM), 108%; in assay [1] (measured here: cell number at 48 h, Library stock concentration: 278 uM), 104%. Besides, the nuclei count, normalised came out at 111% in assay [1] (measured here: cell number at 48 h, Library stock concentration: 1.67 mM) and 119% in assay [1] (setting [4]). Also, the p53-positive nuclei, normalised in assay [2] (Library stock concentration: 46 uM) was -0.344% (inactive); in assay [2] (Library stock concentration: 278 uM), -0.116% (inactive); in assay [2] (Library stock concentration: 1.67 mM), -0.271% (inactive); in assay [2] (setting [5]) it was 0.0163% (inactive); in assay [2] (measured here: p53 positive nuclei at 24 h, Library stock concentration: 46 uM), -0.21%; in assay [2] (measured here: p53 positive nuclei at 24 h, Library stock concentration: 278 uM), -0.21%. Further, the p53-positive nuclei, normalised was -0.139% in assay [2] (measured here: p53 positive nuclei at 24 h, Library stock concentration: 1.67 mM) and -0.147% in assay [2] (setting [6]).
In the case of `CN(C)Cc1c(C(=O)NCCOc2ccc(C(=O)NO)cc2)oc2ccccc12`, the results for the nuclei count, normalised in assay [1] (setting [7]) and in assay [1] (setting [8]) were 40% and 23.5%, respectively. In addition, the p53-positive nuclei, normalised was 74.6% (active) in assay [2] (setting [9]) and 61.4% in assay [2] (setting [10]).
`COc1cc(C(=O)NCc2ccc(OCCN(C)C)cc2)cc(OC)c1OC`: the nuclei count, normalised in assay [1] (measured here: cell number at 24 h, concentration not given here) worked out at 106%; in assay [1] (measured here: cell number at 48 h, concentration not given here), 102%. For the same molecule, the p53-positive nuclei, normalised in assay [2] (concentration not given here) was -0.214% (inactive); in assay [2] (measured here: p53 positive nuclei at 24 h, concentration not given here) it was -0.0679%.
For the molecule `CC(C)C1C(=O)NC(CCCN=C(N)N)C(=O)NCC(=O)NC(CC(=O)O)C(=O)NC(Cc2ccccc2)C(=O)N1C` (stereo not drawn), the nuclei count, normalised in assay [1] (setting [11]) was found to be 104%; in assay [1] (setting [12]), 96.6%; in assay [1] (setting [13]), 88.2%; in assay [1] (setting [7]) it was 88.5%; in assay [1] (setting [3]), 51.2%; in assay [1] (setting [14]), 94.6%. The nuclei count, normalised was determined as 89.6% in assay [1] (setting [15]), 76.5% in assay [1] (setting [16]), 85.4% in assay [1] (setting [8]) and 34.6% in assay [1] (setting [4]). The p53-positive nuclei, normalised in assay [2] (setting [17]) is 0.242% (inactive); in assay [2] (setting [18]) it was 0.104% (inactive); in assay [2] (setting [19]), -0.113% (inactive); in assay [2] (setting [9]), -0.0271% (inactive); in assay [2] (setting [5]), -0.0215% (inactive); in assay [2] (setting [20]), 0.00102%. The p53-positive nuclei, normalised is -0.0368% in assay [2] (setting [21]), -0.0914% in assay [2] (setting [22]), -0.218% in assay [2] (setting [10]) and -0.22% in assay [2] (setting [6]).
For `CC(CCC(=O)O)C1CC[C@H]2[C@@H]3C(O)C[C@@H]4CC(O)CC[C@]4(C)[C@@H]3CC[C@]12C` (stereo partly drawn), the nuclei count, normalised in assay [1] (setting [11]) is 103%; in assay [1] (setting [12]), 104%; in assay [1] (setting [13]), 103%; in assay [1] (setting [3]), 105%; in assay [1] (setting [14]) it was 101%; in assay [1] (setting [15]), 101%. The nuclei count, normalised in assay [1] (setting [16]) came out at 100%; in assay [1] (setting [4]) it was 106%. Besides, the p53-positive nuclei, normalised in assay [2] (setting [17]) is 0.0117% (inactive); in assay [2] (setting [18]), -0.178% (inactive); in assay [2] (setting [19]), 0.0148% (inactive); in assay [2] (setting [5]), -0.147% (inactive); in assay [2] (setting [20]), 0.00498%; in assay [2] (setting [21]) it was -0.109%. In addition, the p53-positive nuclei, normalised in assay [2] (setting [22]) is -0.106%; in assay [2] (setting [6]), -0.11%.
On to `O=C(C=Cc1ccc(CN(CCO)CCc2c[nH]c3ccccc23)cc1)NO`, for which the nuclei count, normalised in assay [1] (setting [7]) amounted to 37.8%; in assay [1] (setting [8]) it was 20.4%. In addition, the p53-positive nuclei, normalised was 113% (active) in assay [2] (setting [9]) and 94.4% in assay [2] (setting [10]).
In the case of `OCc1c[nH]c2ccccc12`, the nuclei count, normalised in assay [1] (setting [11]) turned out to be 116%; in assay [1] (setting [12]) it was 113%; in assay [1] (setting [13]), 124%; in assay [1] (setting [7]), 121%; in assay [1] (setting [3]), 113%; in assay [1] (setting [14]) it was 111%. Moreover, the nuclei count, normalised turned out to be 105% in assay [1] (setting [15]), 115% in assay [1] (setting [16]), 105% in assay [1] (setting [8]) and 106% in assay [1] (setting [4]). The p53-positive nuclei, normalised in assay [2] (setting [17]) was -0.0881% (inactive); in assay [2] (setting [18]) it was 0.33% (inactive); in assay [2] (setting [19]), 0.0198% (inactive); in assay [2] (setting [9]), -0.0843% (inactive); in assay [2] (setting [5]) it was -0.042% (inactive); in assay [2] (setting [20]) it was -0.0144%. In addition, the p53-positive nuclei, normalised in assay [2] (setting [21]) was 0.188%; in assay [2] (setting [22]), 0.151%; in assay [2] (setting [10]) it was -0.374%; in assay [2] (setting [6]), 0.0508%.
Consider `O=C(O)CCCc1c[nH]c2ccccc12`, for which the figures for the nuclei count, normalised in assay [1] (setting [7]) and in assay [1] (setting [8]) were 110% and 101%, respectively. Also, the p53-positive nuclei, normalised in assay [2] (setting [9]) was -0.0398% (inactive); in assay [2] (setting [10]), 2.53%.
